High-throughput results: PubChem, National Center for Advancing Translational Sciences (NCATS)
BAZ2B inh: BAZ2B (human) inhibition. Q9UIF8. AlphaScreen BAZ2B-H3K14Ac peptide displacement. Potency, µM (titrated, usually from 114 µM), hits mostly inhibitors. hit rate 4.4% among 360,000; note: nearly all actives have a fitted effect of over 60% in size
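Inhibition is scored as reduced AlphaScreen emission. The BAZ2B/b-H3(5-23)K14Ac complex (50 nM each) in PBS pH 7.4, 0.01% Tween-20 meets compound (up to 110 uM) for 30 min at RT before bead addition.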
JMJD2A Tudor inh: inhibitors of human JMJD2A Tudor domain | Potency, µM (doses to about 114 µM), usual class: inhibitors | hit rate 4.4% among 390,000 | AlphaScreen JMJD2A-Tudor / H3K4me3 peptide binding | O75164 | AID 504339; note: nearly all actives have a fitted effect of over 50% in size
Target sequence (O75164 whole entry, looked up, the tested form may be a part): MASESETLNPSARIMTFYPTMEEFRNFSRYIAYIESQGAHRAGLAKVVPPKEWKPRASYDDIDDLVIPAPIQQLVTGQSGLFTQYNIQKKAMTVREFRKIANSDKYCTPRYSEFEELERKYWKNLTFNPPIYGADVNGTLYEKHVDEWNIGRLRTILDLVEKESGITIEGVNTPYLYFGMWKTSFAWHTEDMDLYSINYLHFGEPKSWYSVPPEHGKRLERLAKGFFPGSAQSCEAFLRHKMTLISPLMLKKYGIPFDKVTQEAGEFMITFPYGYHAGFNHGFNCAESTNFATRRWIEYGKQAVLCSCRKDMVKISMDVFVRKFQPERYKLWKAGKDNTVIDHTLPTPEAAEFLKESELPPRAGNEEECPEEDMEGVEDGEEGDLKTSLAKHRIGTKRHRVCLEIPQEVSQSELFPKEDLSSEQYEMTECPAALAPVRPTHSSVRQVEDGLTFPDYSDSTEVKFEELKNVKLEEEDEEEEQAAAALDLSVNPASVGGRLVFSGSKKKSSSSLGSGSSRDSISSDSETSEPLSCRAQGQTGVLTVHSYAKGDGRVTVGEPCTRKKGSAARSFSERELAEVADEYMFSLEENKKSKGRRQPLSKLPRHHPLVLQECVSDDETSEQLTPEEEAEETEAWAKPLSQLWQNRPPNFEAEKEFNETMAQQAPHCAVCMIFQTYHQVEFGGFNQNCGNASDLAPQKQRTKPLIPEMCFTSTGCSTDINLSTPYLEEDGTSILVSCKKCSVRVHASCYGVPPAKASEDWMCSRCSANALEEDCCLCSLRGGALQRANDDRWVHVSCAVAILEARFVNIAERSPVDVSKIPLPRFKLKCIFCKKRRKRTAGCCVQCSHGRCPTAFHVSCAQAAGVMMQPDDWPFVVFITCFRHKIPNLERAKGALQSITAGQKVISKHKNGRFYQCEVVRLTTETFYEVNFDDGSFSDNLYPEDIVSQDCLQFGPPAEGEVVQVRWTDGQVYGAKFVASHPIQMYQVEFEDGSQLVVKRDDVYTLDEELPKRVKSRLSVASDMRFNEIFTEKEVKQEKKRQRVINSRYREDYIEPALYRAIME
L3MBTL1 inh: blocks human L3MBTL1; Q9Y468; hit rate 0.66% among 230,000; AlphaScreen L3MBTL1–H3K9me1 peptide binding; Potency, µM (titrated, usually from 57.1 µM), most hits filed as inhibitors; note: nearly all actives have a fitted effect of over 60% in size
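Displacement of a biotinylated histone H3(1-15) peptide monomethylated at Lys9 (75 nM) from L3MBTL1 (50 nM) was measured by AlphaScreen after a 30 min room-temperature compound incubation; cefsulodin titration served as intraplate control.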
G9a inh: G9a (human) methyltransferase inhibition | Q96KQ7 | G9a H3K9 monomethylation, AlphaScreen, 2 h | Potency, µM (series often up to 102 µM), most hits filed as inhibitors | hit rate 8.8% among 350,000; note: nearly all actives have a fitted effect of over 75% in size
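G9a (20 nM) was preincubated 15 min with compound, then reacted 2 h at room temperature with 500 nM biotin-H3K9 peptide and 20 µM SAM. Monomethyl-H3K9 detected by AlphaScreen using anti-H3K9me1 antibody.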
Sfp PPTase inh: Sfp phosphopantetheinyl transferase inhibition; Biochemical Sfp PPTase activity, qHTS; Potency, µM, most hits filed as inhibitors; Q9F4F7; AID 1490; hit rate 3.5% among 310,000;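 note: the enzyme is Sfp with the accession as filed and its product quenches rhodamine fluorescence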
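After 15 min at room temperature with compound, 15 nM Sfp received 5 uM rhodamine-CoA plus 12.5 uM BHQ-2-ybbR (50 mM Hepes pH 7.6, 10 mM MgCl2). Rate came from the fluorescence difference over 30 min, ex 525/em 598 nm.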
HP1b binding inh: HP1-beta chromodomain-methylated histone interaction inhibition; AlphaScreen HP1-beta / biotin-H3K9me3 peptide binding; Potency, µM (doses to about 114 µM), usual class: inhibitors; hit rate 0.56% among 390,000; note: nearly all actives have a fitted effect of over 70% in size
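AlphaScreen: HP1-beta (50 nM) preformed 30 min with biotin-H3(1-18)K9me3 peptide (50 nM) in PBS pH 7.4, 0.01% Tween-20. Compound added for 30 min at RT, then streptavidin donor/nickel chelate acceptor beads (10 ug/mL) for 30 min.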
Hits are given with their value; n = inactive; u = inconclusive; x = not tested or not shown; ! = a repeat was not active; [ ] = dose if it differs, or a comment. In the library only some 12% were active in any assay of this set; here they are far more common. Calls come from the whole dose curve; as a rule, active = well fitted curve in the direction sought with a large enough effect; inconclusive = small, poorly fitted or top-dose-only effect, or another doubt; inactive = no such curve, though single readings can be large; an effect the other way counts as inactive or inconclusive.

SMILES | BAZ2B inh | JMJD2A Tudor inh | L3MBTL1 inh | G9a inh | Sfp PPTase inh | HP1b binding inh
COc1ccc(N2CCN(C(=O)CCS(=O)(=O)c3ccc(C)cc3)CC2)cc1 | u | n | x | 50.1µM | n | n
Cc1ccc(-c2nnn3c2nc(NCc2ccc4c(c2)OCO4)c2ccccc23)cc1 | n | n | x | n | x | n
CC1(C)CC(=O)c2cc(NC(=O)c3ccccc3)c(=O)oc2C1 | n | 79µM | n | n | n | n
NN1C(=O)/C(=C\c2ccco2)SC1=S | 45µM | u | 25µM | 25µM | 3.2µM | n
Cc1cc(C)nc(N2N=C(C(C)(C)C)CC2=O)n1 | n | u | x | 3.5µM | n | n
CCOc1ccc(-c2nnc3ccc(SCc4ccc(C(=O)OC)o4)nn23)cc1 | n | n | x | 11µM | 11µM | n
CN(C)c1ccc(-c2cncnc2NCc2ccccc2)cc1 | x | x | x | x | n | x
CCOC(=O)C1C(c2cc(OC)c(O)c(OC)c2)NC(=S)NC1(O)C(F)(F)F (centres undefined) | n | n | n | n | n | n
O=C(NNC(=O)c1ccccc1[N+](=O)[O-])c1ccccc1[N+](=O)[O-] | n | n | n | 10µM | n | n
NC(=O)Cn1c(=O)n(-c2ccc(F)c(Cl)c2)c(=O)c2sc3ccccc3c21 | n | n | x | n | x | n
O=C(CCNC(=O)c1ccccc1)Nc1cccnc1 | n | 45µM | x | n | n | n
CC(C)(C)c1ccc(OCCCN2CCCC2)cc1 | u | 22µM | n | n | n | u
CC(=O)c1cc(NC(=O)c2ccc(C)cc2)c(=O)oc1C | n | 20µM | x | 18µM | u | n
CSCC[C@H](NC(=O)[C@@H]1Cc2ccccc2CN1)C(=O)NC1CCCC1 | n | n | x | x | n | n
Cc1ccc(S(=O)(=O)Nc2nc(C)c(NC(=O)Nc3ccc(Cl)cc3Cl)s2)cc1 | n | n | n | u | 35µM | n
CCC(=O)NC(=S)Nc1ccccc1C(=O)NC1CCCCC1 | n | n | n | n | n | n
CCOC(=O)c1c(NC(=O)CSc2nc3ccccc3s2)sc(C)c1C | n | n | n | n | n | n
O=C(NC1(C(F)(F)F)NC(=O)N(CCc2ccccc2)C1=O)c1ccccc1F (centres undefined) | n | n | x | n | x | n
Cc1ccc2nc3c(cc(C(=O)NCc4cccnc4)c(=N)n3C(C)C)c(=O)n2c1 | n | x | n | 40µM | n | x
Cn1cccc1/C=N/n1c(-c2ccc(Cl)cc2)n[nH]c1=S | n | n | u | u | n | n
Clc1ccc(-c2nnn3c2nc(N2CCCCC2)c2ccccc23)cc1 | n | n | x | n | x | n
O=C(NC1CC(=O)N(c2ccc(Cl)cc2)C1)C(=O)c1c[nH]c2ccccc12 (centres undefined) | n | n | x | n | x | n
CC(C)C[C@@H](CNCC(=O)[C@H](Cc1c[nH]c2ccccc12)NC(=O)c1[nH]cnc1C(=O)N[C@@H](C)CN)NC(=O)c1nc[nH]c1C(=O)N[C@@H](C)C(=O)O | x | 50.1µM | x | x | x | n
NC(=O)c1cccc2c1-c1ccccc1/C2=N/NC(N)=S | u | n | x | 45µM | n | n
CCc1ccc(S(=O)(=O)c2cn(CC(=O)Nc3cccc(C)c3)c3ccc(Cl)cc3c2=O)cc1 | n | n | x | n | x | n
SMILES | BAZ2B inh | JMJD2A Tudor inh | L3MBTL1 inh | G9a inh | Sfp PPTase inh | HP1b binding inh
O=C(Nc1ccccc1C(=O)NC(Cc1ccc(O)cc1)C(=O)O)c1ccccc1 (centres undefined) | n | n | n | 45µM | n | n
COC(=O)[C@@H](NC(=O)O[C@@H]1C(=O)c2cc(OC)ccc2O[C@H]1c1cccc(OC)c1)C(C)C | x | x | x | x | n | x
Cc1cc(C)c(OCCCCN2CCNCC2)c(C)c1 | u | n | n | u | n | n
NNC(=O)c1cc(O)c(O)c(O)c1 | 18µM | 1.8µM | 0.56µM | 8.9µM | 32µM | 45µM
CCN1CCN(c2ccc(S(=O)(=O)N3CCCCC3)cc2NC(=O)COc2ccc(Cl)c(C)c2)CC1 | u | u | x | n[12.7 µM] | u | n
COc1ccc(N2CCN(CCCNC(=O)Nc3ccccc3Cl)CC2)cc1 | 35µM | u | x | u | x | u
CCN1C(=NCc2ccco2)N[C@@H](c2cccc(F)c2)C(C(=O)OC)=C1C | n | u | n | 40µM! | n | n
Cc1cccc(N=C2NC(=O)/C(=C/C=C/c3ccco3)S2)c1 | 35.5µM | 17.8µM | u | 14.1µM | 50.1µM | u
CCOc1ccccc1CNc1ccc(N2CCOCC2)c(C(=O)O)c1 | n | n | n | n | n | n
COC(=O)CN1C(=O)CSc2ccc(S(=O)(=O)N3CCOCC3)cc21 | n | n | x | u | x | n
CC(Oc1ccccc1)C(=O)Nc1cc(Cl)ccc1-n1cncn1 (centres undefined) | n | n | n | 45µM | x | n
Cc1ccc(C(=O)NNC(=O)c2ccc3ccccc3c2)cc1 | x | n | x | x | x | n
